Assay outcomes as filed in PubChem BioAssay.
A selection: hits, their analogues and other compounds. The true share with any hit is near 1%.
Fh CTSL1 inh: Fasciola hepatica cathepsin L1 inhibitors, primary screen, counter-screen for PFM18AAP inhibitor project, biochemical, QFRET, fluorogenic peptide substrate | recombinant F. hepatica cathepsin L1, Z-Leu-Arg-MCA fluorescence | inhibition, % at 5.96 µM | 0.49% of 300,000 active | AID 1906, 2009;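 active = inhibition above the mean of all tested compounds plus 3 SD, set per screening campaign, cut at about 17% in these data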;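 note: 0% = plate median of test compound wells and 100% = 1 µM Z-Phe-Ala-diazomethylketone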
V-ATPase pH: regulators of yeast V-ATPase proton pumping, primary screen, pHLuorin cytosolic pH fluorescence | S. cerevisiae | response, % at 10 µM | 0.37% of 350,000 active; in the data active = response mostly above about 7.3%, no sharp cut-off; inactive = mostly below about 5.4%; note: actives read high
Yeast superoxide: reduction of superoxide in aged yeast, primary screen, HTS; S. cerevisiae aged cells, superoxide DHE fluorescence; hits give low values; superoxide response (% of plate mean), % at 10 µM; 0.18% of 330,000 active; AID 2690, 2010;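 active = superoxide response under a set limit, about three screen SD below normal, cut at about 65% in these data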;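 note: yeast aged for seven days with compound at 30 °C before DHE staining; 100% = average MFI of all compound-treated wells on the plate with controls excluded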
hiPSC survival: enhancers of single-cell hiPSC survival, primary screen, ATPlite luminescence; 100% = ROCK inhibitor wells, 0% = DMSO; survival enhancement, % at 20 µM; 0.044% of 360,000 active; in the data active = survival enhancement above about 18%;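 note: cells exposed to compounds for 16 hours before the ATP read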
CR mimetic CP: superoxide lowering in aged yeast cells, confirmation, cherry picked compounds; 1% of 850 active; superoxide response (% of plate), % at 10 µM; shares compounds with Yeast superoxide; S. cerevisiae aging, superoxide DHE fluorescence; hits give low values;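 active = superoxide signal below 65% of the plate average of sample wells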;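 note: cells aged with compound for 7 days at 30 degrees C before staining; 100% equals mean DHE fluorescence of all compound wells on the plate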
DHE counter: DHE quenching or ROS scavenging interference in aged yeast, artefact control for yeast caloric restriction mimetic project, S. cerevisiae BY4741, flow cytometry; shares compounds with Yeast superoxide; DHE fluorescence; hits give low values; fluorescence response, % at 10 µM; 850 tested, under 10 active; AID 435000, 2010;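 active = fluorescence response below 15%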;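 note: percent of the mean fluorescence averaged over all compound wells on the plate; lower means stronger quenching of DHE signal or ROS scavenging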
V-ATPase pH SP: yeast V-ATPase proton pumping modulators, confirmation, S. cerevisiae, pH-sensitive GFP, second cherry-pick. shares compounds with V-ATPase pH. S. cerevisiae pHLuorin cytosolic pH, V-ATPase proton transport. response, % at 10 µM. 2% of 980 active. AID 602197, 2012; in the data active = response above about 24%;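 note: plate controls were vehicle wells for no effect and positive control wells for full effect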
The depositor's hits bear a star; x = no result shown.

SMILES | Fh CTSL1 inh | V-ATPase pH | Yeast superoxide | hiPSC survival | CR mimetic CP | DHE counter | others
CCOC(=O)CSc1nnc(-c2ccccc2)o1 | -0.9 | 1.8 | 98.6 | -1.8 | 114.2 | 125.3 | V-ATPase pH SP=-3.2
COc1ccc(C)cc1NC(=O)CN1CCN(c2ccccn2)CC1 | -8.3 | 0.9 | 103.1 | -0.5 | 107.2 | 93.4
COc1cccc(C(C(=O)NC2CCCC2)N(C(=O)c2csnn2)C2CC2)c1 (stereo not given) | -2.2 | -3.0 | 98.3 | -0.7 | x | x
Cc1ccc(NC(=O)CCC(=O)NNC(=O)c2ccccc2Cl)c(C)c1 | -2.6 | 12.7* | 97.7 | 0.0 | x | x | V-ATPase pH SP=-2.2
CC(O/N=C\c1ccccc1O)C(=O)Nc1ccccc1C(=O)N1CCOCC1 (stereo not given) | 3.5 | -4.9 | 89.5 | 0.6 | x | x
N=C1c2ccccc2CN1NC(=O)COc1ccc(Cl)cc1 | -4.0 | 11.4* | 91.5 | -0.2 | x | x | V-ATPase pH SP=0.9
CN(c1ccccc1)S(=O)(=O)c1ccc(NC(=O)c2nc(S(C)(=O)=O)ncc2Cl)cc1 | -3.0 | 4.7 | 62.4* | 12.9 | 100.6 | 94.7
CSCCC(NC(=O)C1CCC(C)CC1)C(=O)NCCN1CCOCC1 (stereo not given) | 38.0* | 0.2 | 58.0* | -2.8 | 97.6 | 97.3
COc1ccc([N+](=O)[O-])cc1N(CC(O)CN(C)C)S(=O)(=O)c1ccccc1 (stereo not given) | -2.5 | 3.2 | 54.4* | -0.4 | 105.4 | 111.2
Cc1ccc(NC(=O)CN2CCN(c3ccccn3)CC2)c(Cl)c1 | -8.6 | 4.8 | 81.6 | -2.3 | 113.7 | 130.3
COC(=O)[C@]12CCCCC=C1N(CCC1=CCCCC1)C(=O)[C@H](CC(=O)NCCC(C)C)C2 | x | x | x | 1.6 | x | x
O=C(Nc1nccs1)C1CC=CCC1C(=O)OCC(F)(F)C(F)F (stereo not given) | x | -2.0 | 108.0 | -0.5 | x | x
CCSc1ncc(Cl)c(C(=O)Nc2ccc(S(=O)(=O)Nc3ncccn3)cc2)n1 | -2.4 | -3.9 | 86.0 | -0.5 | x | x
CCCCn1c(=N)n(CC(O)c2ccccc2)c2ccccc21 (stereo not given) | 0.9 | 6.5 | 107.8 | -0.7 | x | x
Cc1ccn2c(=O)c(C(=O)NCCCN3CCCCC3C)c(O)nc2c1 (stereo not given) | -0.1 | -2.9 | 102.1 | -0.1 | x | x
O=C(Nc1ccccc1C(=O)Nc1ccncc1)c1cccc([N+](=O)[O-])c1 | 1.7 | 12.6* | 102.8 | -0.4 | x | x | V-ATPase pH SP=0.0
O=C(CN1CCN(c2ccc([N+](=O)[O-])cc2)CC1)Nc1ccccn1 | -3.0 | 2.7 | 60.2* | -0.5 | 107.3 | 114.9
Cc1ccc(Cl)cc1N1CCN(C(=O)CNC(=O)c2ccc(Br)o2)CC1 | x | 8.1* | 114.0 | 0.1 | x | x | V-ATPase pH SP=5.9
O=C(CC12CC3CC(CC(C3)C1)C2)NCC(c1ccc(F)cc1)N1CCOCC1 (stereo not given) | 9.6 | -1.8 | 125.9 | 4.3 | x | x
CCOC(=O)CNC(=O)N1CCCC(C(=O)c2ccccc2SC)C1 (stereo not given) | -5.1 | -0.7 | 116.2 | 3.0 | x | x
COCCOC(=O)c1c(NC(=O)CNc2ccc(C)c(F)c2)sc(C(N)=O)c1C | -3.1 | -4.7 | 104.8 | -0.3 | x | x
O=C(c1cccnc1)N1CCN(c2c(Cl)cccc2[N+](=O)[O-])CC1 | -1.3 | 5.1 | 99.9 | -1.1 | x | x
C#CCOCCOCCOCCNc1nc(N2CCN(C(=O)[C@H](CCC(=O)O)n3cc(CN)nn3)CC2)nc(N2CCN(C(=O)[C@H](CCCCN)n3cc([C@@H](N)CC(N)=O)nn3)CC2)n1 | x | 7.9* | 98.0 | 1.4 | x | x | V-ATPase pH SP=-2.2
CC1=NN(C(=O)c2ccc(Cn3ccc([N+](=O)[O-])n3)cc2)C(O)(C(F)(F)F)C1 (stereo not given) | -1.4 | -3.5 | 97.5 | 2.4 | x | x
CCSc1ncc(Cl)c(C(=O)Nc2ccccc2C)n1 | 0.1 | 4.8 | 62.0* | -0.4 | 117.9 | 123.3
SMILES | Fh CTSL1 inh | V-ATPase pH | Yeast superoxide | hiPSC survival | CR mimetic CP | DHE counter | others
Cc1cc(C)n2nc(-c3cccc(Br)c3)cc2n1 | -0.6 | 5.5 | 100.5 | -0.5 | 102.9 | 94.0
CC1CCCC(NC(=O)CSc2ncccn2)C1C (stereo not given) | x | 6.3 | 122.8 | -1.7 | x | x
COC(=O)CN(c1ccc(C)cc1)S(=O)(=O)c1ccc(F)cc1 | -3.0 | -4.0 | 49.9* | 1.4 | 103.9 | 106.9
COc1ccc(-n2ncc3c(NCC(C)C)ncnc32)cc1 | -1.5 | 2.8 | 77.5 | -1.9 | 116.7 | 106.4
CC(C)CC(=O)Nc1c(C(=O)N2CCN(Cc3ccccc3)CC2)oc2ccccc12 | -1.5 | -1.4 | 92.0 | -0.1 | x | x
CC1(C(=O)NCC2CC2)CCN1C(=O)C1(c2ccc(Cl)cc2)CC1 (stereo not given) | x | x | x | 3.1 | x | x
CC(C)(C)OC(=O)NCCCCCc1nnc(SCc2c(F)cccc2Cl)o1 | 10.0 | -2.2 | 106.4 | 0.4 | x | x
CCCCCN(C(=O)CCC(=O)OCC(=O)N1C(C)CCCC1C)c1c(N)n(CCCC)c(=O)[nH]c1=O (stereo not given) | -0.9 | -6.0 | 104.4 | -0.6 | x | x
COCC(C)Nc1ncnc2c1cnn2-c1ccc(Cl)cc1 (stereo not given) | 1.7 | -2.8 | 106.8 | -2.6 | 89.3 | 92.7
CCCn1c(=O)c(C(=O)NCCc2ccc(OC)cc2)c(O)c2ccccc21 | x | 2.8 | 90.6 | 1.2 | x | x
O=C1C=C(NCCN2CCOCC2)C(=O)c2cnccc21 | 100.1* | x | 93.7 | x | x | x
COc1ccc(OCC(=O)NNC(=O)c2ccccc2OCc2c(C)noc2C)cc1 | 1.8 | 0.5 | 106.0 | -0.5 | x | x
O=C(CCCC(=O)c1ccc(F)cc1)c1ccc(F)cc1 | 2.0 | 7.6 | 84.0 | -0.6 | x | x | V-ATPase pH SP=1.1
N#Cc1ccccc1NC(=O)CN1CCN(c2ccccn2)CC1 | -8.7 | 3.8 | 98.3 | -0.3 | 109.1 | 100.4
CCn1c(SCC(=O)NC2CCCC2)nnc1-c1c[nH]c2ccccc12 | -5.4 | 12.5* | 98.5 | 3.0 | x | x | V-ATPase pH SP=2.2
CCN(CC)CC(=O)NN=C(c1ccccc1)c1ccccc1 | -0.4 | 1.9 | 96.7 | -1.3 | x | x
Cc1ccc2oc(C(=O)N(C)Cc3ccc(C)o3)c(C)c2c1 | -1.7 | 12.1* | 119.8 | 0.2 | x | x | V-ATPase pH SP=68.5*
O=C(CCl)Nc1ccccc1C(=O)NCc1ccccc1 | 6.8 | 0.7 | 101.5 | 1.3 | x | x
Cc1ccc(NC2=CC(=O)CC(c3ccco3)C2)c(N)c1 (stereo not given) | -4.7 | 2.3 | 94.9 | -1.1 | x | x
Cn1c(=O)c(-c2cc(Br)ccc2N)nc2ccccc21 | -1.3 | -0.7 | 109.2 | -2.3 | x | x | V-ATPase pH SP=4.8
C=CCOc1ccccc1CN1CCC(Oc2ccc(C(=O)N3CCCC3)cc2)CC1 | -2.3 | -4.8 | 64.8* | 0.1 | 116.8 | 111.2
COc1ccc(N)cc1-n1cnnn1 | -1.6 | -0.8 | 106.1 | 1.1 | x | x
CC1CCCN(S(=O)(=O)c2ccc(C(=O)Nc3nnc(C4CC4)o3)cc2)C1 (stereo not given) | -0.3 | 0.7 | 64.7* | 0.0 | 93.1 | 100.1
